Sampled rows, rich in hits. Any-hit rate of the full collection: about 5.7%.
KB-V1 MDR tox: qHTS assay for MDR1-selective chemotherapeutics: Primary screen using the drug-selected MDR subline cells KB-V1; KB-V1 MDR cells viability, CellTiter-Glo, 72 h; Potency, µM (series often up to 46.1 µM), most hits filed as cytotoxic; 400,000 compounds, 3.4% hits; AID 1347076, 2019; further: nearly all actives have a fitted effect of over 60% in size
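qHTS viability screen in drug-selected KB-V1 MDR cells: 72 h compound treatment at 37 degrees C, ATP luminescence end point.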
HT1080-NT tox: qHTS for induction of synthetic lethality in tumor cells producing 2HG: qHTS for the HT-1080-NT fibrosarcoma cell line; HT-1080-NT fibrosarcoma viability, CellTiter-Glo ATP luminescence, 48 h; Potency, µM (top dose mostly 46.1 µM), inactives show at the highest dose activity, negative = less viability, usual class: cytotoxic; 360,000 compounds, 1.6% hits;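 further: NT is the 2HG producing partner of a matched IDH1 knockdown line; 0% = DMSO-treated cells and -100% = media-only wells without cells; nearly all actives have a fitted effect of over 55% in size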
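HT-1080-NT fibrosarcoma cells (2HG-overproducing), 750 cells/well in RPMI with 5% FBS, dosed after 2 h and incubated 48 h at 37C. CellTiter-Glo luminescence normalized to DMSO and no-cell wells; concentration-response curves fitted and classed.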
HT1080 IDH1KD tx: qHTS for induction of synthetic lethality in tumor cells producing 2HG: qHTS for the HT-1080-IDH1KD cell line. HT-1080 IDH1 knockdown viability, ATP luminescence, 48 h. Potency, µM (top dose mostly 46.1 µM), without a hit: at the top dose activity, negative = toxicity, hits mostly cytotoxic. 360,000 compounds, 2% hits. AID 686971, 2013;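 further: 0% = DMSO wells and -100% = cell-free medium wells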
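Viability of IDH1-knockdown HT-1080 fibrosarcoma cells was assessed by CellTiter-Glo after 48 h at 37 °C with titrated compound; concentration-effect curves were classified by fit quality and response size.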
KB-3-1 tox: qHTS assay for MDR1-selective chemotherapeutics: Primary screen using the parental adenocarcinoma cell KB-3-1; KB-3-1 viability, CellTiter-Glo ATP luminescence, 72 h; Potency, µM (highest dose often 46.1 µM), usual class: cytotoxic; 400,000 compounds, 1.4% hits; further: nearly all actives have a fitted effect of over 60% in size
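Parental KB-3-1 viability, qHTS format: 72 h compound exposure, 37 °C; CellTiter-Glo; media-only wells and DMSO plates as controls; concentration-effect fits on corrected data.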
* marks the source's active call; other numbers are inactive results. The call rests on the fitted dose curve; in most records, active means well fitted curve in the direction sought with a large enough effect; inconclusive means small, poorly fitted or top-dose-only effect, or another doubt; inactive means no such curve, though single readings can be large; an effect the other way counts as inactive or inconclusive. Unless noted, on the % scale 0 is the no-effect control and ±100 the full control effect; potency means the concentration at half of the fitted maximal effect.

C#CC[N+](C)(C)CCCCCCCCCC was read as KB-V1 MDR tox inactive, HT1080-NT tox inconclusive, HT1080 IDH1KD tx 12µM* and KB-3-1 tox 3.7µM*.
For COc1ccc(CCNC(=O)CCc2c(C)c3ccc(O)c(C)c3oc2=O)cc1 the results were KB-V1 MDR tox inactive and KB-3-1 tox inactive.
`CC(CCc1ccccc1)NC(=O)COC(=O)c1ccc(S(C)(=O)=O)c([N+](=O)[O-])c1` (stereo unspecified) gave KB-V1 MDR tox inactive, HT1080-NT tox 16µM*, HT1080 IDH1KD tx 7.3µM* and KB-3-1 tox inactive.
Cc1c(C(O)CN2CCN(Cc3ccc4c(c3)OCO4)CC2)c2ccccc2n1C (stereo unspecified) was read as KB-V1 MDR tox inactive, HT1080-NT tox inconclusive, HT1080 IDH1KD tx 11µM* and KB-3-1 tox inactive.
Screening CCCCCCSc1ccc(-c2nc3cc(C)ccn3c2NC2CCCCC2)cc1 returned KB-V1 MDR tox inconclusive, HT1080-NT tox 0%, HT1080 IDH1KD tx 0% and KB-3-1 tox inconclusive.
Screening Cc1ccc(CN(C(=O)COc2cccc(Cl)c2)c2ccccn2)o1 returned KB-V1 MDR tox inactive and KB-3-1 tox inactive.
For Cc1cc([N+](=O)[O-])c2[nH]c(C(=O)N/N=C/c3ccccc3C(=O)O)c(-c3ccccc3)c2c1 the results were KB-V1 MDR tox 4.1µM*, HT1080-NT tox 13%, HT1080 IDH1KD tx 11% and KB-3-1 tox inactive.
CCCCc1nn2c(=O)cc(COC(=O)c3ccco3)nc2s1 was read as KB-V1 MDR tox inconclusive and KB-3-1 tox inactive.
Cc1ccc(S(=O)(=O)/N=C2\C(=O)c3ccccc3C([O-])=C2n2cc[n+](CCC(C)C)c2)cc1 was read as KB-V1 MDR tox inconclusive, HT1080-NT tox inconclusive, HT1080 IDH1KD tx 10µM* and KB-3-1 tox inactive.
Screening CCOc1ccc(CCNC(=O)c2ccc3c(c2)nc2n3CCOC2)cc1OCC returned KB-V1 MDR tox inactive and KB-3-1 tox inactive.
`Cc1ccc(CN2CC34C=CC(O3)C(C(=O)NCc3ccco3)C4C2=O)cc1` (stereo unspecified) gave KB-V1 MDR tox 18µM*, HT1080-NT tox 2%, HT1080 IDH1KD tx -2% and KB-3-1 tox inactive.
For CCn1c(Cn2nnc(-c3ccccc3)n2)nnc1SCc1ccc(Cl)c(Cl)c1 the results were KB-V1 MDR tox 23µM*, HT1080-NT tox inconclusive, HT1080 IDH1KD tx inconclusive and KB-3-1 tox inconclusive.
Screening O=C(N/N=C/c1ccc(OC(F)F)cc1)c1cc[n+]([O-])cc1 returned KB-V1 MDR tox inactive, HT1080-NT tox 0%, HT1080 IDH1KD tx 1% and KB-3-1 tox inconclusive.
`Cc1nn(C)c2c1c(-c1ccccc1)cc(=O)n2Cc1ccccc1C#N` gave KB-V1 MDR tox inactive and KB-3-1 tox inactive.
For CCOc1ccc(S(=O)(=O)N2CCCC(C(=O)Nc3cc(C)cc(C)c3)C2)cc1 (stereo unspecified) the results were KB-V1 MDR tox inactive, HT1080-NT tox 1%, HT1080 IDH1KD tx inconclusive and KB-3-1 tox inactive.
`COc1ccc(-c2nc(-c3ccncc3)no2)cc1OC` gave KB-V1 MDR tox inactive, HT1080-NT tox 14%, HT1080 IDH1KD tx 3% and KB-3-1 tox inactive.
`Cc1cc(C)c2c(n1)SCC(=O)N2CC(=O)Nc1cccc(C)c1C` gave KB-V1 MDR tox inactive and KB-3-1 tox inactive.
For CCOc1ccccc1NC(=O)Nc1nnc(N2CCCC(C)C2)s1 (stereo unspecified) the results were KB-V1 MDR tox inactive and KB-3-1 tox inactive.
Cc1ccc(S(=O)(=O)Nc2ccccc2CNc2ccccn2)cc1 was read as KB-V1 MDR tox 21µM*, HT1080-NT tox 0%, HT1080 IDH1KD tx -1% and KB-3-1 tox inconclusive.
For CCc1ccccc1NC(=O)N1CCOc2ccccc21 the results were KB-V1 MDR tox inactive and KB-3-1 tox inactive.
COc1ccc(OC)c(/C=N/Nc2nncn2/N=C/c2cc(OC)ccc2OC)c1 was read as KB-V1 MDR tox inconclusive, HT1080-NT tox inconclusive, HT1080 IDH1KD tx 15µM* and KB-3-1 tox 21µM*.
